Laboratory results published in PubChem BioAssay (Tox21).
Results filed as inconclusive are left out. A call without a number means that no potency is given here. Unmarked numbers belong to inactive results. The source made the active and inactive calls. Unless noted, calls follow the shape of the dose curve; as a rule, active = well fitted curve in the direction sought with a large enough effect in the repeat runs; inconclusive = weak or mixed curves; inactive = no such curve, though single readings can be large; an effect the other way counts as inactive or inconclusive.

What was measured:
[1] = qHTS assay to identify small molecule antagonists of the vitamin D receptor (VDR) signaling pathway - cell viability counter screen (AID 743225); also: nearly all actives have a fitted effect of over 50% in size
Outline: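 HEK293T VDR-bla; cpd + 1a,25-(OH)2D3 3 nM final, 16 h 37C/5% CO2; B/G FRET substrate 2 h RT; then CellTiter-Glo 30 min RT, luminescence.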

[2] = qHTS assay to identify small molecule agonists of the NFkB signaling pathway (AID 1159509; active = well fitted curve in the direction sought with a large enough effect in the signal ratio in the repeat runs, not every such curve was filed as active; the % refers to the signal ratio; also: series mostly up to about 61 µM)
Outline: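 Readout: FRET fluorescence, 405 nm excitation, 460/530 nm emission; beta-lactamase expression disrupts FRET. Cells: ME-180 stably carrying NF-kB-driven bla reporter. Compound exposure 5 hr, 37 C, 5% CO2.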

[3] = qHTS assay to identify small molecule agonists of the NFkB signaling pathway - cell viability counter screen (AID 1159515; calls by dose curve; also: series mostly up to about 61 µM; nearly all actives have a fitted effect of over 55% in size)
Outline: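 Tox21 library compounds were tested for cytotoxicity against NFkB-bla ME-180 cells during a 5 hr exposure at 37 C. CellTiter-Glo luminescence served as the viability read-out.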

[4] = qHTS assay to identify small molecule agonists of the endoplasmic reticulum stress response signaling pathway - cell viability counter screen (AID 1159517; calls by dose curve; also: nearly all actives have a fitted effect of over 50% in size; also: potency is read from the fitted curve at half-maximal effect)
Outline: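 Steps: seed 1,500 ESRE-bla HeLa cells per well; incubate overnight at 37 C, 5% CO2; add compounds in DMSO for 5 hr; run FRET substrate 2 hr RT; add CellTiter-Glo, wait 30 min, read luminescence.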

[5] = qHTS assay to identify small molecule antagonists of the retinoid-related orphan receptor gamma (ROR-gamma) signaling pathway - cell viability counter screen (AID 1159520); also: nearly all actives have a fitted effect of over 50% in size
Outline: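 Tet-on ROR gamma CHO cells were given compounds for 2 hr, then doxycycline hyclate at 1 uM final, and incubated 16 hr at 37 C. Viability was measured as ATP content by CellTiter-Glo luminescence.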

[6] = target: Nuclear receptor ROR-gamma (Homo sapiens) (UniProt P51449); assay: qHTS assay to identify small molecule antagonists of the retinoid-related orphan receptor gamma (ROR-gamma) signaling pathway (AID 1159521;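 also: CHO cells with doxycycline inducible ROR-gamma driving an RORE luciferase reporter; top concentration of the series differs between compounds; nearly all actives have a fitted effect of over 50% in size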)
Outline: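 Cells were plated, rested 4 h at 37 C, exposed to compounds for 2 h, then given 1 uM final doxycycline hyclate to induce RORγ expression. After 16 h, ONE-Glo luminescence from the ROR response element reporter was measured.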

[7] = qHTS assay to identify small molecule agonists of the AP-1 signaling pathway - cell viability counter screen (AID 1159525; calls by dose curve; also: nearly all actives have a fitted effect of over 55% in size)
Outline: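 Same-well cytotoxicity counter screen of the Tox21 10K library in ME-180 cells. The readout is ATP-dependent luminescence after 5 h compound treatment. Data are normalised to DMSO and tetra n-octyl ammonium bromide controls.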

[8] = qHTS assay to identify small molecule agonists of the AP-1 signaling pathway (AID 1159526; calls by dose curve)
[9] = target: Retinoic acid receptor RXR-alpha (Homo sapiens) (UniProt P19793); assay: qHTS assay to identify small molecule agonists of the RXR signaling pathway (AID 1159527; calls by dose curve; also: nearly all actives have a fitted effect of over 35% in size)
Outline: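 Cells plated at 2,000/well, rested 5 hr at 37 C, pin-dosed with DMSO compound solutions, incubated 16 hr, then loaded with B/G FRET substrate for 2 hr at RT before dual-emission fluorescence reading.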

[10] = qHTS assay to identify small molecule agonists of the RXR signaling pathway - cell viability counter screen (AID 1159529)
Outline: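 Steps: seed RXR-alpha-UAS-bla HEK 293T cells in assay medium containing 2% charcoal-stripped FBS; incubate 5 hr; add compounds in DMSO; incubate 16 hr at 37 C; after the bla read, add CellTiter-Glo and read luminescence at 30 min.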

[11] = qHTS assay to identify small molecule antagonists of the retinoid acid receptor (RAR) signaling pathway - cell viability counter screen (AID 1159551); also: nearly all actives have a fitted effect of over 35% in size
Outline: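 In this counter screen, the RARE-luciferase line C3RL4 was exposed for 6 h at 37 C and 5% CO2 to compounds with retinol at 1 uM final. Cellular ATP, read by luminescence, served as the viability measure.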

[12] = qHTS assay to identify small molecule antagonists of the retinoic acid receptor (RAR) signaling pathway (AID 1159552; also: nearly all actives have a fitted effect of over 50% in size)
Outline: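 Retinol at 1 uM final stimulated RARE-luciferase expression in C3RL4 cells exposed to test compounds for 6 hr at 37 C. Reduced luminescence, read 30 min after detection reagent, indicated pathway antagonism.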

[13] = qHTS assay to identify small molecule agonists of the retinoic acid receptor (RAR) signaling pathway (AID 1159553); also: potency is read from the fitted curve at half-maximal effect
Outline: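 In this cell-based screen, 1,000 C3RL4 cells per well were cultured overnight, dosed with test chemicals in DMSO for 6 hr, and assessed for RARE luciferase luminescence.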

[14] = qHTS assay to identify small molecule antagonists of the estrogen related receptor (ERR) signaling pathway from Tox21 library - cell viability counter screen (AID 1224834); also: nearly all actives have a fitted effect of over 30% in size
Outline: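 Counter screen run in ERR cells (2,000 cells/well): cells pre-incubated 6 h, then treated with compounds for 17.5 h at 37 C. Fluorescence was read 30 min after CellTiter-Fluor addition.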

[15] = qHTS assay to identify small molecule antagonists of the estrogen related receptor signaling pathway with the pleiotropic PPARgamma coactivator (PGC) cell viability counter screen (AID 1224822;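 also: series mostly up to about 46 µM; viability read after 17.5 h compound exposure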)
Outline: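 17.5 h compound treatment of PGC/ERR cells at 37 C; readout CellTiter-Fluor fluorescence; run alongside the PGC/ERR antagonist screen to flag cytotoxic compounds.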

Retinoic acid receptor RXR-alpha (Homo sapiens), sequence (P19793 whole entry, looked up): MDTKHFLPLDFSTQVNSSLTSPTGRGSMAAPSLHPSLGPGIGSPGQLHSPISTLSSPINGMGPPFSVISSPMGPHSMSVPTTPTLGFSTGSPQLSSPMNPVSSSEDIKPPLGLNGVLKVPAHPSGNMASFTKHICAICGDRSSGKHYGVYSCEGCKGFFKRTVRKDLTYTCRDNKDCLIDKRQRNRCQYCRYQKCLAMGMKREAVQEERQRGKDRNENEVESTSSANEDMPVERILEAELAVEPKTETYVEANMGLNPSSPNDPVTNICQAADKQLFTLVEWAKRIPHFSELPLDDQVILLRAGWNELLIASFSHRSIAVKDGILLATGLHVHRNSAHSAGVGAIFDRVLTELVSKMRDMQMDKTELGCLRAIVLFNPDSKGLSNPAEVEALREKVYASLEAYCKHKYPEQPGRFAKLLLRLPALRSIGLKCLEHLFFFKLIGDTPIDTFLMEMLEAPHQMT

SMILES | Potency [1] | outcome [2] | Potency [3] | Potency [4] | Potency [5] | Potency [6] | Potency [7] | outcome [8] | Potency [9] | Potency [10] | Potency [11] | Potency [12] | Potency [13] | Potency [14] | outcome [15]
CCO[Si](C)(CCCOCC1CO1)OCC (stereo not given) | inactive | inactive | inactive | inactive | inactive | inactive | inactive | inactive | inactive | inactive | inactive | inactive | inactive | inactive | 
CC(C)(C)S | inactive | inactive | inactive | inactive | inactive | inactive | inactive | inactive | inactive | inactive | inactive |  | inactive | inactive | 
NC(=O)c1ccccc1[N+](=O)[O-] | inactive | inactive | inactive | inactive | inactive | inactive | inactive | inactive | inactive | inactive | inactive | inactive | inactive | inactive | 
CC(=O)NCCO | inactive | inactive | inactive | inactive | inactive | inactive | inactive | inactive | inactive | inactive | inactive | inactive |  | inactive | 
CNc1c2c(nn1C)CCCC2 | inactive | inactive | inactive | inactive | inactive | inactive | inactive | inactive | inactive | inactive | inactive |  | inactive | inactive | 
CC(=O)OCCC1CCCCC1 | inactive | inactive | inactive | inactive | inactive | inactive | inactive | inactive | inactive | inactive | inactive | inactive | inactive | inactive | 
CSSc1ccoc1C | inactive | inactive | inactive | inactive | inactive | inactive | inactive | inactive | inactive | inactive | inactive |  | 0.0431 µM (active) | inactive | 
CCCCOCCOC(=O)c1cccnc1 | inactive | inactive | inactive | inactive | inactive | inactive | inactive | inactive | inactive | inactive | inactive |  |  | inactive | 
COc1ccc(CCN(C)CCCN2CCc3cc(OC)c(OC)cc3CC2=O)cc1OC | inactive | inactive | inactive | inactive | inactive | inactive | inactive | inactive | inactive | inactive | inactive |  |  | inactive | 
O=C(O)CNC(=O)c1ccccc1I | inactive | inactive | inactive | inactive | inactive | inactive | inactive | inactive | inactive | inactive | inactive |  |  | inactive | 
O=C(O)c1ccc(O)cc1O | inactive | inactive | inactive | inactive | inactive | inactive | inactive | inactive | inactive | inactive |  | inactive | inactive | inactive | 
COc1ccc(N)c([N+](=O)[O-])c1 | inactive | inactive | inactive | inactive | inactive | inactive | inactive | inactive | inactive | inactive | inactive | inactive | inactive |  | 
Cc1oc(=O)oc1COC(=O)[C@@H]1N2C(=O)[C@@H](NC(=O)[C@H](N)c3ccccc3)[C@H]2SC1(C)C | inactive | inactive | inactive | inactive | inactive | inactive | inactive | inactive | inactive | inactive | inactive |  |  | inactive | 
CC(C)OC(=O)c1ccccc1C(=O)OC(C)C | inactive | inactive | inactive | inactive | inactive | inactive | inactive | inactive | inactive | inactive | inactive | inactive | inactive | inactive | 
CCCCCCCC(=O)OCCCCCC | inactive | inactive | inactive | inactive | inactive | inactive | inactive | inactive | inactive | inactive | inactive | inactive | inactive | inactive | 
CC1CCC(C(C)CS)CC1S (stereo not given) | inactive | inactive | inactive | 19.5 µM (active) | inactive | inactive | inactive | inactive | inactive | inactive | inactive | inactive | inactive | inactive | 
N[C@@H](Cc1cc(I)c(O)c(I)c1)C(=O)O | inactive | inactive | inactive | inactive | inactive | inactive | inactive | inactive | inactive | inactive | inactive |  | inactive | inactive | 
CC(=O)C(C)=O | inactive | inactive | inactive | inactive | inactive | inactive | inactive | inactive | inactive | inactive | inactive |  |  | inactive | inactive
CC(C)c1ccc(C#N)cc1 | inactive | inactive | inactive | inactive | inactive | inactive | inactive | inactive | inactive | inactive | inactive | inactive | inactive | inactive | 
